Data published in PubChem BioAssay (NCI).
The panel holds about 79,000 compounds, 15% with a hit somewhere; the sample as a whole holds those more often. Values without a mark were called inactive. Calls of active or inactive are those of the source. Cut-off read from the data, not from the text of the source: active = growth inhibition above about 70%; inactive = the rest.

Tests used:
[1] = NCI Yeast Anticancer Drug Screen. Data for the rad50 strain (AID 155);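 note: 0% = growth of vehicle-only cultures of the same strain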; conditions: S. cerevisiae rad50 strain growth inhibition, active compounds read high
Summary of the method: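 Vehicle-treated cultures provide the reference for the growth inhibition reported for compound-exposed, repair-deficient yeast.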

[2] = NCI Yeast Anticancer Drug Screen. Data for the mec2-1 strain (AID 157); conditions: S. cerevisiae mec2-1 strain, active compounds read high
Summary of the method: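 Readout is yeast growth inhibition, normalised to vehicle-treated controls, in the mec2-1 strain exposed to compound.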

[3] = NCI Yeast Anticancer Drug Screen. Data for the sgs1 mgt1 strain (AID 161);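 note: 0% = growth of cultures given vehicle only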; conditions: S. cerevisiae sgs1 mgt1 strain, active compounds read high
Summary of the method: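 Growth of a repair-deficient yeast mutant was monitored after compound treatment and expressed as inhibition relative to vehicle-treated cultures.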

[4] = NCI Yeast Anticancer Drug Screen. Data for the cln2 rad14 strain (AID 165);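 note: 0% = growth equal to vehicle treated cultures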; conditions: S. cerevisiae cln2 rad14 strain, active compounds read high
Summary of the method: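 Relative to vehicle controls, growth inhibition of compound-treated cln2 rad14 yeast was recorded.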

[5] = NCI Yeast Anticancer Drug Screen. Data for the bub3 strain (AID 167); conditions: S. cerevisiae bub3 mutant strain, active compounds read high
Summary of the method: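 Mutant yeast screening strain plus compound; vehicle-treated cultures serve as the 0% inhibition reference.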

[6] = NCI Yeast Anticancer Drug Screen. Data for the mlh1 rad18 strain (AID 175); conditions: S. cerevisiae mlh1 rad18 strain growth inhibition, active compounds read high
Summary of the method: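 Test agents were incubated with a yeast strain of defined genotype (DNA damage repair defect). Inhibition of growth was derived by comparison with vehicle-exposed cultures.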

[7] = at 5.0 µM (retest, dose inferred, filed as 0.5)
[8] = at 50.0 µM (retest, dose inferred, filed as 5.0)

Row | SMILES | growth inhibition [1, 7] | growth inhibition [1, 8] | growth inhibition ([1]; at 50.0 µM) | growth inhibition [2, 7] | growth inhibition [2, 8] | growth inhibition ([2]; at 50.0 µM) | growth inhibition [3, 7] | growth inhibition [3, 8] | growth inhibition ([3]; at 50.0 µM) | growth inhibition [4, 7] | growth inhibition [4, 8] | growth inhibition ([4]; at 50.0 µM) | growth inhibition [5, 7] | growth inhibition [5, 8] | growth inhibition ([5]; at 50.0 µM) | growth inhibition [6, 7] | growth inhibition [6, 8] | growth inhibition ([6]; at 50.0 µM)
1 | CCN(CC)CCOc1ccc(/C(C#N)=C/c2ccc(C(F)(F)F)cc2)cc1 | 36% | 96% (active) | 75.5% (active) | 34% | 99% (active) | 48.6% | 65% | 98% (active) | 90.5% (active) | 48% | 90% (active) | 69.3% | 54% | 98% (active) | 54.1% | 38% | 99% (active) | 90.8% (active)
2 | OC(CCl)COc1c(Cl)c(Cl)c(Cl)c(Cl)c1Cl (stereo not given) | -3% | 7% | -1% | -1% | 10% | 4.55% | -4% | 3% | 93% (active) | 2% | 9% | -32.7% | 0% | 16% | 11.4% | -3% | 5% | 13.6%
3 | OCCCNc1nc2ccc(Cl)cc2c2ccccc12 | 7% | 5% | 23.6% | 2% | 2% | 12.4% | 6% | 3% | 25.7% | 5% | 1% | 2.7% | -3% | -4% | 23.8% | -1% | 5% | 70.5% (active)
4 | NC(=S)N/N=C/c1ccc(Cl)s1 | -5% | 80% (active) | 87.2% (active) | -8% | 29% | 47.5% | -5% | 36% | 67.6% | -17% | 9% | 11.7% | -5% | 62% | 57.5% | -6% | 44% | 87% (active)
5 | O=C1Nc2ccccc2/C1=C/c1ccc(Cl)c(Cl)c1 | -1% | 71% (active) | 78.3% (active) | -8% | 89% (active) | 80.3% (active) | -4% | 73% (active) | 65.5% | 20% | 94% (active) | 74.1% (active) | -10% | 94% (active) | 74.7% (active) | 5% | 89% (active) | 78% (active)
6 | CCc1cc2c([nH]c3ccccc32)c(C)c1CCN(C)C | -1% | 23% | 35.1% | 4% | 23% | 3.65% | 3% | 46% | 1.45% | -11% | 24% | -14.6% | -9% | -5% | 12.6% | -5% | 43% | 69.8%
7 | CC(C)CNc1cc(Cl)nc(N)n1 | -1% | 0% | 88% (active) | 4% | 1% | 92.3% (active) | 2% | -3% | 89.9% (active) | -2% | -6% | 91.3% (active) | 1% | -2% | 59% | -4% | -5% | 95.5% (active)
8 | CCCN=Cc1cnc(C#N)c(N)n1 | 4% | 4% | 19% | 4% | 0% | -3.9% | -1% | 4% | 4.6% | 1% | 1% | 71.5% (active) | -2% | -1% | 17.3% | 11% | 2% | 32.5%
9 | OCC(O)C(O)C(O)C(O)C(O)C(/C=N/Nc1ccccc1)=N/Nc1ccccc1 (stereo not given) | -1% | 81% (active) | 55.2% | -2% | 95% (active) | 29.2% | 0% | 50% | 35.2% | 0% | 71% (active) | 31.1% | 18% | 95% (active) | 56% | 8% | 92% (active) | 66.1%
10 | O=C1C=CC(=O)c2c1oc1ccccc21 | 14% | 98% (active) | 60.7% | 6% | 99% (active) | 19% | 13% | 99% (active) | 16.2% | 13% | 79% (active) | 48.5% | 30% | 98% (active) | 36% | 23% | 98% (active) | 57.8%
11 | O=C1C=CC2=Nc3ccccc3CCC2=C1 | -151% | 95% (active) | 90% (active) | -57% | 95% (active) | 99% (active) | -63% | 95% (active) | 87.7% (active) | -52% | 86% (active) | 88.9% (active) | -67% | 97% (active) | 98.8% (active) | -115% | 97% (active) | 95.1% (active)
12 | C=C(CCC(C)C1CCC2(C)C3=C(CC(O)C12C)C1(C)CCC(O)C(C)(C)C1CC3)C(C)C(=O)O (stereo not given) | 11% | 88% (active) | 84.1% (active) | 15% | 91% (active) | 83% (active) | 20% | 90% (active) | 84.8% (active) | 40% | 96% (active) | 87.3% (active) | 29% | 94% (active) | 80.9% (active) | 30% | 95% (active) | 82.7% (active)
13 | Cc1ccc(NS(=O)(=O)c2ccc(C)cc2)cc1 | -7% | 92% (active) | 37.6% | -8% | 92% (active) | 14.1% | -11% | 92% (active) | 26.8% | -6% | 68% | 22.4% | -6% | 90% (active) | 28.6% | -4% | 86% (active) | 47.1%
14 | CN(C)c1ccc(/C=C(\C#N)c2c(F)cccc2F)cc1 | 4% | -2% | 6.05% | 3% | 2% | -10.8% | 4% | 1% | 17.9% | 3% | -3% | 41.8% | 3% | -2% | 13.3% | 1% | -1% | 0.45%
15 | Nc1c(O)c(Cl)cc(Cl)c1Cl | 4% | 94% (active) | 96.2% (active) | -4% | 95% (active) | 98.9% (active) | 1% | 80% (active) | 96.6% (active) | -3% | 70% (active) | 74.6% (active) | 5% | 96% (active) | 98.4% (active) | -1% | 93% (active) | 99% (active)
16 | CC(=O)OCC1(O)OCC(OC(C)=O)C(OC(C)=O)C1OC(C)=O (stereo not given) | 18% | -21% | 12.2% | -15% | -20% | -2.6% | -4% | 9% | 12.6% | 27% | -36% | -2.65% | 6% | -25% | 7.9% | -4% | -14% | 12.9%
17 | O=c1[nH]ccc(CNC23CC4CC(CC(C4)C2)C3)c1O | 5% | 11% | 49.9% | 10% | 33% | 21.4% | 18% | 67% | 61.9% | 10% | 11% | 39.9% | 7% | 49% | 36.4% | 6% | 38% | 81.5% (active)
18 | CCCCC(CC(=O)O)c1ccc(Cl)cc1 (stereo not given) | -146% | -7% | 57.5% | -43% | 17% | 60.7% | -58% | 5% | 40.6% | -63% | 37% | 70% (active) | -61% | 28% | 54.6% | -133% | 13% | 66%
19 | CCCCOP(=O)(OCCCC)C(NS(=O)(=O)c1ccccc1)(C(=O)OCC)C(F)(F)F (stereo not given) | 11% | 42% | 99% (active) | 7% | 28% | 99.1% (active) | 3% | 48% | 99% (active) | 16% | 63% | 99.2% (active) | 9% | 47% | 99.2% (active) | 26% | 79% (active) | 99% (active)
20 | O=C(O)c1c(Cl)c(Cl)c(Cl)c(Cl)c1-c1c2cc(I)c(=O)c(I)c-2oc2c(I)c(O)c(I)cc12 | 75% (active) | 98% (active) | 91.3% (active) | 99% (active) | 99% (active) | 92.1% (active) | 82% (active) | 98% (active) | 91.6% (active) | 98% (active) | 97% (active) | 90.2% (active) | 98% (active) | 98% (active) | 91.4% (active) | 97% (active) | 97% (active) | 91.2% (active)
